# Rows were chosen to be rich in hits. Some 3% of all compounds tested hit in one or more screens of this group.
# HEK293 viab – reduces viability of HEK-293 SNCA reporter cells; HEK-293-SNCA-luc viability, GF-AFC fluorescence, 24 h; Potency, µM (series often up to 57.1 µM), most hits filed as cytotoxic; 150,000 tested, 0.12% active; also: nearly all actives have a fitted effect of over 30% in size
#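 HEK-293-SNCA-luc cells (1500/well) plated 24 h, then exposed 24 h to a dilution series; GF-AFC added 30 min at 37C, fluorescence 405/540 nm; normalised to medium-only and DMSO wells, Hill fit.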
# SNCA expr inhib – SNCA gene expression inhibition; HEK-293 SNCA-luciferase knock-in, luminescence, 24 h; Potency, µM (top dose mostly 57.2 µM), usual class: inhibitors; 140,000 tested, 0.17% active; AID 1671194; also: nearly all actives have a fitted effect of over 45% in size
# IP6K1 inh – inhibitors of human IP6K1. Q92551. IP6K1 kinase, ADP-Glo luminescence, 2 h; active compounds read low. activity change, % (series mostly up to about 58 µM). 140,000 tested, 0.81% active. AID 1645851; in the data active = activity change below about -25%
#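 ADP-Glo luminescence measures ADP made by human IP6K1 during a 2 h RT reaction with ATP/IP6 (mix at 1.3 mM/130 uM); top library doses 57.5 and 19.1 uM final.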
# KDM5B inh – blocks human KDM5B histone demethylase activity; Q9UGL1; 220,000 tested, 2.6% active; KDM5B demethylase, FDH-coupled NADH fluorescence (FDH is formaldehyde dehydrogenase); Potency, µM (doses to about 57.7 µM), actives largely listed as inhibitors; also: nearly all actives have a fitted effect of over 70% in size
#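 qHTS format, multiple compound concentrations. Buffer 50 mM HEPES pH 7.5/0.01% Tween-20; 200 nM KDM5BΔAP final; 10 min compound preincubation; substrate-mix levels 12.5 µM peptide, 25 µM α-KG, 0.25 mM NAD⁺; 30 min RT; ΔRFU.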
# Hits are given with their value; 0 = inactive; ? = inconclusive; - = no result shown; [ ] = remark or other dose. Unless noted, calls follow the shape of the dose curve; as a rule, active = well fitted curve in the direction sought with a large enough effect; inconclusive = small, poorly fitted or top-dose-only effect, or another doubt; inactive = no such curve, though single readings can be large; an effect the other way counts as inactive or inconclusive.
SMILES,HEK293 viab,SNCA expr inhib,IP6K1 inh,KDM5B inh
Cc1ccc(C#N)c(NCc2cccnc2N2CCN(c3ccccn3)CC2)n1,0,0,0,28µM
Cc1nc(CN2C[C@H](C(=O)Nc3ccccc3)C[C@@H]2c2ccc(F)cc2)cs1,0,0,0,35µM
O=C(N[C@H]1CO[C@H]2[C@@H]1OC[C@@H]2Nc1nccc(-c2ccco2)n1)c1ccco1,0,0,0,40µM
CNC(=O)C1CCN(C(=O)c2ccc(-c3ccccc3OC)cc2)CC1,0[12.5 µM],0,0,-
O=C(Nc1cccc(-n2cccn2)c1)C1CCCN(Cc2cccc(F)c2F)C1 (stereo not given),0,0,0,0
COc1ccc(NC(=O)c2ccc(-c3ncc4cnc(C5=CCOCC5)cn34)cc2)cn1,0,0,0,28µM
CCNC(=O)CN1CCN(C(=O)CCc2ncc(-c3ccc(Cl)cc3)o2)CC1,-,-,-,0
Cc1ccc(C(=O)NCc2nnc3ccc(-c4ccc(Cl)cc4)nn23)s1,0,?,0,16µM
Cc1ccc(NC(=O)C2CCN(c3cc(C(F)(F)F)ncn3)CC2)cc1,0,0,0,25.1µM
CC(C)CNC(=O)Cc1c[nH]c2ncc(-c3cnn(C)c3)cc12,0,0,0,40µM
Cc1ccccc1-n1cc(-c2ccnc(NC3CCN(C)CC3)n2)cn1,0,0,0,28.2µM
FC(F)(F)c1cccc(Nc2cnc3ccc(N4CCOCC4)nn23)c1,0,0,0,35µM
Cc1ccc(C)c(S(=O)(=O)c2nnn3c2nc(NCCCOC(C)C)c2ccccc23)c1,0,0,0,?
O=C(NC1CCN(c2ccc3nnc(C4CC4)n3n2)C1)c1ccccn1 (stereo not given),-,-,0,-
COc1ccc(-c2nc(C(=O)N3CCN(c4ncccn4)CC3)n3ccccc23)cc1,0,0,0,32µM
Cc1nc(NC(=O)C2c3ccccc3C(=O)N(C3CCCC3)C23CCCC3)sc1C (stereo not given),0,0,0,22µM
CCCC(=O)N1Cc2ccccc2CC2(CCCCN2CC)C1 (stereo not given),0,0,0,56.2µM
CCCC(=O)N1Cc2ccccc2CC2(CCCN2CCC)C1 (stereo not given),0,0,0,?
Cc1nn(CC(=O)NCc2cccnc2)c(=O)c2nc(-c3ccccc3)sc12,0,0,0,28.2µM
COCCNc1ncc(-c2ccc(O)cc2)c2c1OCC2,0,0,0,31.6µM
CCc1cccc2c(C(CC(=O)NCc3ccco3)c3ccc(C)cc3)c[nH]c12 (stereo not given),0,0,0,28µM
COCCNC(=O)c1ccc2c(c1)NC(C)(COc1ccc(OC)cc1)CO2 (stereo not given),0,0,0,35.5µM
Cc1cnc(C(=O)OCc2ccccc2Cl)cn1,-,-,-,0
COc1cccc(N2C(=O)NC(=NC3CCCC3)C23CCN(Cc2ccc(F)cc2)C3)c1 (stereo not given),0,0,0,0
CCOCCCNC(=O)c1cc(SC)ccc1C,-,-,-,0
SMILES,HEK293 viab,SNCA expr inhib,IP6K1 inh,KDM5B inh
Cn1cc(-c2ccc(O)c(F)c2)c2nc(COc3ccc(Cl)cc3)cn2c1=O,0,0,0,20µM
COc1ccccc1-n1c(=O)n(CC(=O)NC(C)c2ccccc2)c(=O)c2c(C)cc(C)nc21 (stereo not given),-,-,-,0
Cc1ccc(Nc2ccnc(N3CCC(NC(=O)C4CC4)CC3)n2)cc1,0,?,0,-
COCCNC(=O)c1ccc2c(c1)N(C)C(CC(=O)Nc1ccc(N)nc1)CO2 (stereo not given),0,0,0,22µM
N#Cc1cccc(-c2cn3c(n2)N(C(=O)c2cccnc2)CCC3)c1,0,0,0,35µM
Cc1cccc(NC(=O)C(C)OC(=O)c2cc[n+]([O-])cc2)c1 (stereo not given),-,-,-,0
Cc1ccc(-c2cc(C(=O)NCc3cnn(C)c3)c3cc(Br)ccc3n2)cc1,0,0,0,0
COc1ccc(OCC2(C)COc3ccc(C(=O)NC4CCC(O)CC4)cc3N2)cc1 (stereo not given),?,?,0,31.6µM
CCOc1ccccc1CNC(=O)c1cc(NC(C)=O)cc2nc(C)ccc12,0,0,0,14.1µM
CCOc1cc(-c2noc(-c3nnn4c3COC(c3ccc(Cl)cc3)C4)n2)ccc1OC (stereo not given),0,0,0,?
O=C(c1ccc2ncccc2c1)N1CCCN(c2cc(-c3ccc(Cl)cc3)[nH]n2)CC1,0,0,0,0
O=C(Nc1ccc(-c2nc3ccccc3o2)cc1)C1CCCC1,-,-,-,0
O=C(NC1CC(c2nnc(CO)n2C2CC2)C1)c1cccn2cnnc12 (stereo not given),0,0,0,28µM
COc1ccc(C(=O)N2CCN(c3nnc4cccc(C)n34)CC2)cc1F,0,0,0,28µM
N#Cc1ccc(Nc2nc(-c3ccc(O)cc3O)cs2)cc1C(F)(F)F,11.9µM,-,0,-
CCc1noc(-c2cccn3c(CNC(=O)c4cc5ccccc5[nH]4)nnc23)n1,0,0,0,?
CN1CCc2c(sc3c2C(=O)NC(c2ccc(OC(=O)c4ccc(Cl)cc4)cc2)N3)C1 (stereo not given),0,0,0,?
